Measured values taken from PubChem BioAssay AID1224854 (National Center for Advancing Translational Sciences (NCATS), 2016).
Results filed as inconclusive are left out. A number with no mark means an inactive call. Calls of active or inactive are those of the source. Calls follow the shape of the dose curve; as a rule, active = well fitted activation curve with a large enough effect; inconclusive = small, poorly fitted or top-dose-only effect; inactive = flat fitted curve, though single readings scatter.

Assay: Cell viability assay for measurement of the protective activity of small molecules against cell death caused by Zika virus infection in human astrocytoma cells
Conditions: SNB-19 Zika virus cytoprotection, ATP luminescence, 72 h; series mostly up to 46.1 µM; protection from virus-induced cell death: at the top concentration
Description: National Center for Advancing Translational Sciences [NCATS] Johns Hopkins University School of Medicine Florida State University Assay Overview: Zika virus infection causes cell death in certain cell types including human neural progenitor cells (hNPCs), astrocytes, and astrocytoma cell line (SNB-19). This cell viability assay measures the ATP content (level) in human astrocytoma cells (SNB-19) using a luminescence readout that is proportional to viable cell numbers. Decrease in the luminescence signal after Zika virus infection indicates the cell death caused by Zika virus. Small molecule inhibitors […] the decreased luminescence signal after Zika virus infection, indicating the protective effect of that small molecule on the cell death caused by Zika virus infection. This observed protective effect of small molecules against Zika virus induced cell death may result from inhibition of virus replication or cellular response to the virus infection.
Assay Protocol Summary: The medium for SNB-19 cells is composed of RPMI 1640 (ATCC, Cat.# 30-2001), 10% fetal bovine serum (FBS) (GE healthcare Life Sciences, Cat.# SH30071.03), and 1% Pen/Strep (Gibco, Cat.# 15140-122). The ATP content assay kit (PerkinElmer, Cat.# 6016731) was used to determine cell viability. The reagent was reconstituted and prepared as described by the manufacturer. Cells were seeded in 384- or 1536-well assay plates and cultured at 37 C with 5% CO2 for 16 to 20 hours. The typical cell seeding density in the 1536-well plate assay is 250 cells/well in 3ul medium for SNB-19 cells in tissue culture treated plates. Compounds were added to cells and incubated for one hour before addition of ZIKV solution to cells (2 FFU/cell). After incubation at 37 C with 5% CO2 for 72 hours, the reagent mixture of the ATP content assay kit was added to each well, followed by incubation at room temperature for 10 minutes. The luminescence intensity of the assay plates was measured using a ViewLux plate reader (PerkinElmer). […] The percentage inhibitions of the decreased cell viability by small molecule inhibitors were then calculated.

Row | Structure (SMILES) | protection from virus-induced cell death | Potency
1 | CC(C)N[C@@H]1CCn2c(=O)[nH]c3cccc(c32)[C@@H]1O | -8.11% | 
2 | CN1CC[C@@]2(C)c3cc(OC(=O)Nc4ccccc4)ccc3N(C)[C@@H]12 | 14.1% | 
3 | COP(=S)(OC)SCN1C(=O)c2ccccc2C1=O | -5.99% | 
4 | CC(=C(CCOC(=O)C(C)C)SSC(CCOC(=O)C(C)C)=C(C)N(C=O)Cc1cnc(C)nc1N)N(C=O)Cc1cnc(C)nc1N | 3.38% | 
5 | S=C(SSC(=S)N1CCCCC1)N1CCCCC1 |  | 17.3 µM (active)
6 | CN1CC(=O)N2C(Cc3c([nH]c4ccccc34)[C@H]2c2ccc3c(c2)OCO3)C1=O (stereo partly drawn) | 2.24% | 
7 | O=C1CCC[C@@H]2[C@H]3CCCN4CCC[C@@H](CN12)[C@@H]34 | 3.58% | 
8 | COc1cccc2c1C(=O)c1c(O)c3c(c(O)c1C2=O)C[C@@](O)(C(=O)CO)CC3OC1CC(N2CCOC(OC)C2)C(O)C(C)O1 (stereo partly drawn) |  | 0.388 µM (active)
9 | CC(C)[C@H]1C(=O)N[C@H](CO)Cc2c[nH]c3cccc(c23)N1C |  | 2.45 µM (active)
10 | Cc1ccc([N+](=O)[O-])[c]2c1[O][Hg]2 | -16.5% | 
11 | O=C(Nc1ccc(Br)cc1)c1cc(Br)cc(Br)c1O | -11.1% | 
12 | O=S(=O)(CC1CS1)c1ccc(Oc2ccccc2)cc1 (stereo not drawn) | 11.2% | 
13 | O=c1c2ccccc2[se]n1-c1ccccc1 | -0.214% | 
